# An excerpt weighted towards active compounds, which were near 9.2% of everything screened.
# SMN2 splice enh: qHTS Assay for Enhancers of SMN2 Splice Variant Expression; HEK293 SMN2-luciferase splicing reporter, luminescence, 30-36 h; Potency, µM (top dose mostly 46.1 µM), for inactives: top-dose activity change, positive = activation, most hits filed as activators; hit rate 2.8% among 210,000; note: % of control where 0% means no effect; nearly all actives have a fitted effect of over 55% in size
#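 qHTS luciferase splicing reporter: luminescence rises when SMN2 exon 7 is included in transfected HEK293 cells. Compound exposure lasted 30-36 h at 37C, with 4.5 mM final sodium butyrate as control, followed by a ONE-Glo read.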
# ELG1 DNA repair: qHTS screen for small molecules that inhibit ELG1-dependent DNA repair in human embryonic kidney (HEK293T) cells expressing luciferase-tagged ELG1; HEK293T ELG1-luciferase reporter, luminescence, 16 h; DNA damage induced by 5-fluorouridine; Potency, µM (top dose mostly 46.1 µM), inactives show at the top dose activity change, negative = inhibition, most hits filed as inhibitors; hit rate 2.3% among 330,000; AID 504467, 2011; note: % is set by controls: 0 for no effect and ±100 for the full control effect; nearly all actives have a fitted effect of over 55% in size
#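 Cells (2,000 per well) received 5-fluorouridine plus test compound or DMSO and were incubated 16 hr at 37 °C, 5% CO2. Luciferase activity was read by luminescence 30 min after ONE-Glo addition; signal suppression marked inhibition of damage-induced ELG1 function.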
# Rab9 prom act: qHTS Assay for Rab9 Promoter Activators. Huh7 Rab9 promoter-luciferase reporter, luminescence, 24 h. Potency, µM (highest dose often 9.22 µM), for inactives: top-dose activation, negative = inhibition, most hits filed as activators. hit rate 2.8% among 320,000. AID 485297, 2010; note: % of control where 0% means no effect; nearly all actives have a fitted effect of over 60% in size
#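 Quantitative HTS format; Huh7 Rab9-luciferase reporter cells (1500/well) receive compound 2 h post-plating, incubate 24 h at 37 °C, then get luciferase reagent for 10 min before luminescence reading.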
# FLuc modulator: qHTS profiling assay for firefly luciferase inhibitor/activator using purifed enzyme and Km concentrations of substrates (counterscreen for miR-21 project); purified FLuc, Km substrates, luminescence inhibition; Potency, µM (top dose mostly 57.5 µM), for inactives: top-dose activity change, negative = inhibition, actives largely listed as inhibitors; hit rate 6.9% among 360,000; AID 588342, 2011;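 note: plate controls were vehicle for no effect and reference inhibitor for full effect; nearly all actives have a fitted effect of over 55% in size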
# Target sequence (P08659 whole entry, looked up): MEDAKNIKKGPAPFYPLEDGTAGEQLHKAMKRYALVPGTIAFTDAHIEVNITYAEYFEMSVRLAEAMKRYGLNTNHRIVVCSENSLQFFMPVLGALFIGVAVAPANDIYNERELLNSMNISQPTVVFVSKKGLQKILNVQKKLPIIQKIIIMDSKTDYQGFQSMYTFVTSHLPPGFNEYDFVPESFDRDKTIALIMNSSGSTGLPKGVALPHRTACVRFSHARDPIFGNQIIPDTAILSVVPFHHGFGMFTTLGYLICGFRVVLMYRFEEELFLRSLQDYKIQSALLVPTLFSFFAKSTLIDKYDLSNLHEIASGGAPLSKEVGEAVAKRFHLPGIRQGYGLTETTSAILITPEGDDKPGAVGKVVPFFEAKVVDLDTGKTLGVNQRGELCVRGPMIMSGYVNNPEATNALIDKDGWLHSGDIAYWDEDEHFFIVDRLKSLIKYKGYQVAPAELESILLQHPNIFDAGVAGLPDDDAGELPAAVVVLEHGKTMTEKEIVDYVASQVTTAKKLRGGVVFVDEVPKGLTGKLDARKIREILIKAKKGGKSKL
#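 Purified P. pyralis luciferase, 10 nM final, with Km-level 10 uM D-luciferin and 10 uM ATP in 50 mM Tris acetate pH 7.5, 10 mM Mg acetate, 0.01% Tween-20, 0.05% BSA; 6-point qHTS titration about 60 µM downward; luminescence read.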
# ELG1 genotox: qHTS screen for small molecules that induce genotoxicity in human embryonic kidney (HEK293T) cells expressing luciferase-tagged ELG1 | HEK293T ELG1-luciferase reporter, luminescence, 16 h | AID 504466, 2011 | Potency, µM (doses to about 46 µM), without a hit: at the top dose activity change, positive = activation, most hits filed as activators | hit rate 1.3% among 330,000; note: % of control where 0% means no effect; nearly all actives have a fitted effect of over 60% in size
#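 Luminescence read-out: rising ELG1-luciferase signal, reflecting elevated ELG1 protein under genetic stress, flags genotoxic compounds. Cells were treated for 16 hr at 37 °C before ONE-Glo detection.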
# NPC1 prom act: qHTS Assay for NPC1 Promoter Activators; Huh7 NPC1 promoter luciferase reporter, 24 h; Potency, µM (doses to about 9.22 µM), for inactives: at the top dose activation, usual class: activators; hit rate 2.4% among 320,000; AID 485313, 2010; note: % of control where 0% means no effect; nearly all actives have a fitted effect of over 60% in size
#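 Stably transfected Huh7 (NPC1 promoter→luciferase), 1500 cells/well in Opti-MEM + 10% FBS, 2 h settle, then compound 24 h at 37 °C. Luminescence after 10 min with Amplite reagent.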
# Starred values were filed as active, the others as inactive; ? = inconclusive; · = not tested or not shown. Calls come from the whole dose curve; as a rule, active = well fitted curve in the direction sought with a large enough effect; inconclusive = small, poorly fitted or top-dose-only effect, or another doubt; inactive = no such curve, though single readings can be large; an effect the other way counts as inactive or inconclusive. Potency is the fitted concentration of half-maximal effect.
SMILES,SMN2 splice enh,ELG1 DNA repair,Rab9 prom act,FLuc modulator,ELG1 genotox,NPC1 prom act
O=C(Nc1ccc2nc(-c3cccs3)c(-c3cccs3)nc2c1)N1CCOCC1,-52%,5.2µM*,-3%,4%,-10%,-4%
CC1(C)Cc2c(c(-c3ccco3)nc3sc4c(NCCCO)ncnc4c23)CO1,·,13µM*,-11%,-12%,0%,-2%
COc1ccc(N2CCN(C(=O)c3cc(C)oc3C)CC2)cc1,·,7%,4%,0%,0%,-3%
COc1ccccc1N1CCN(C(=O)CSc2nnc3c4ccccc4nc(Cc4ccccc4)n23)CC1,-4%,9.2µM*,-1%,-1%,-9%,-5%
Cc1ccc(NC(=O)CSCC(=O)Nc2ccccc2N2CCCCC2)cc1,·,-7%,1%,-3%,-4%,0%
O=C(Nc1cccc2ccccc12)c1cnccn1,?,?,4%,?,21µM*,-2%
COc1cccc(/C=N/Nc2c(Cl)cncc2Cl)c1O,·,?,28%,9.5µM*,11%,?
N#Cc1c(-c2ccccc2)cc(-c2ccccc2)nc1SCCC(=O)O,·,?,-1%,-4%,0%,-5%
CCOC(=O)C1=NN(c2ccccc2)C(=O)/C1=C\c1ccc(N(C)C)cc1,-1%,?,-5%,-5%,14%,-1%
O=C(Nc1cccc(NC(=S)NC(=O)c2cccs2)c1)c1ccccc1,26%,30%,-2%,-11%,9%,2%
Cc1ccc(O)c(C(=O)c2cnn(-c3ccccc3)c2)c1,·,?,3%,?,?,-1%
Brc1ccc2ncnc(NCc3ccco3)c2c1,-59%,8.2µM*,-4%,-13%,-12%,1%
ClC(Cl)(Cl)c1nc(N/N=C/c2ccncc2)c2ccccc2n1,2%,12%,1%,-1%,-7%,-3%
CCCCCCCCn1c2c(c(=N)c3ccccc31)CCC2,·,6%,-3%,-1%,1%,-4%
CCc1cccc(-n2c(=O)c3cccnc3n2CC(=O)NCc2ccc(C)cc2)c1,·,·,·,-10%,·,·
S=c1nc2ccccc2c2nc(-c3ccccc3)[nH]n12,-10%,?,17%,27µM*,9%,?
COC(=O)CSc1nnc(-c2cccc(NC(=O)c3ccc(C)cc3)c2)n1C,-35%,0%,0%,24µM*,-2%,2%
O=C(N/N=C/c1ccc(Cl)s1)C(O)c1ccccc1 (stereo not given),·,19%,11%,-12%,0%,-2%
O=C(c1ccccc1)c1cn(Cc2ccc(F)cc2)c2ccccc2c1=O,-1%,·,·,1%,·,·
O=C(N/N=C\c1cccnc1)c1ccc(Br)s1,·,?,18%,9.5µM*,10%,22%
Cc1c(C)c2ccc(O[C@@H]3O[C@H](CO)[C@H](O)[C@H](O)[C@H]3O)cc2oc1=O,·,17%,6%,6%,7%,0%
C=CCN1C(=O)c2ccc(C(=O)N(CC)CC(=O)Nc3cc(Cl)ccc3C)cc2C1=O,·,10%,-4%,2%,0%,1%
CCN(CC)c1ccc(NC(=S)NC(=O)c2ccco2)cc1,7.9µM*,?,1.6µM*,15µM*,?,?
O=[N+]([O-])c1ccc(-c2nn(-c3ccccc3)cc2/C=N/n2c(-c3ccncc3)n[nH]c2=S)cc1,·,?,0%,0%,8%,1%

# Bioassay records (PubChem BioAssay)
